Laboratory results: article PMC5540273 (PLoS ONE, 2017)

Each molecule was assayed on PRKG2. Details: concentration: 1 μM, replicates: in singlicate; n = 1.
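Also: KINOMEscan kinase panel screen.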

Going from CC(=O)c1c(C)c2cnc(Nc3ccn(C)n3)nc2n(C2CCCC2)c1=O to CC(=O)c1cccc(NC(=O)NC2CCN(c3ccnc(Nc4ccc(F)cc4)n3)C2)c1 (centres unmarked) [GSK1379710], the “%Inh” value rises from 0% to 31%.

First: COc1ccc(Nc2nccc(N3CCC(NC(=O)C(C)c4ccc(Cl)cc4)CC3)n2)cc1 (centres unmarked) [GSK1379812]
Second: COC(=O)c1cccc(NC(=O)NC2CCN(c3ccnc(Nc4ccc(F)cc4)n3)C2)c1 (centres unmarked) [GSK1379725]
The “%Inh” value of the first is higher: 17% for the first, 0% for the second.

Compared with CC(C)c1cc(-c2ccc3c(N)n[nH]c3c2)nc(N)n1 [GSK2250882], Nc1cccc(-c2ccc3c(N)n[nH]c3c2)n1 [GSK2192730] is lower in “%Inh” value: 14% for the first, 0% for the second.

Compared with Fc1ccc(-c2nc3n(c2-c2ccncc2)CCS3)cc1 [GI98581], Cc1nccc(-c2c(-c3ccc(F)cc3)ncn2CCCN2CCOCC2)n1.Cl [SB-282975] is higher in “%Inh” value: 0% for the first, 26% for the second.

Compared with COc1nccc(-c2c(-c3ccc(F)cc3)ncn2CCCN2CCOCC2)n1 [SB-282852], Cl.Cl.Cl.N#Cc1ccc(CCNc2nccc(-c3cccc(CN4CCNCC4)c3)n2)cc1 [GSK2137462] is lower in “%Inh” value: 24% for the first, 4% for the second.

Compared with CNc1nc(-c2ccc3c(N)n[nH]c3c2)cc(N2C[C@@H](C(=O)Nc3ccccc3)CC[C@H]2C)n1 [GSK2298859], COc1ccc(Nc2nccc(-c3ccc(NC(=O)c4cc5cc(F)ccc5[nH]4)cc3)n2)cc1 [GSK1229496] is lower in “%Inh” value: 32% for the first, 0% for the second.

First: O=C1NC(=O)C(c2ccc(Cl)cc2)=C1Nc1ccc(O)cc1 [SB-340867]
Second: Cc1ccc(NC(=O)Nc2ccccc2)cc1-c1ccc(C(=O)Nc2ccncc2)cc1 [GSK1398471]
The “%Inh” value of the first is higher: 1% for the first, 0% for the second.

Compared with Cn1cnc2c(N)ncnc21 [SKF-97623], CCn1c(-c2c(N)noc2C)nc2cnccc21 [SB-737856] is lower in “%Inh” value: 92.2% for the first, 0% for the second.

Compared with Cn1cncc1-c1cc2c(Nc3ccc(OCc4ccccc4)cc3)ncnc2cn1 [GW281179], CS(=O)(=O)CCNCc1nc(-c2ccc3ncnc(Nc4ccc5c(cnn5Cc5ccccc5)c4)c3c2)cs1.Cl.Cl [GW569716] is lower in “%Inh” value: 100% for the first, 0% for the second.

First: Cc1c(Cn2c(C)c(C)n3c(=O)cc(N4CCOCC4)nc23)cccc1C(F)(F)F [GSK2328680]
Second: COc1ccc(CSc2nnc(-c3ccc4nccn4c3)o2)cc1C(F)(F)F
The “%Inh” value of the first is higher: 91.2% for the first, 16% for the second.

Compared with Cc1ccc(-c2nc(Nc3ccncc3)c3ccccc3n2)s1 [GSK189015], COc1cc2ncnc(Nc3cccc(Br)c3)c2cc1OC.Cl [GI230329] is higher in “%Inh” value: 0% for the first, 1% for the second.

For CCc1ccc(-c2ccc3c(c2)-c2n[nH]cc2S(=O)(=O)N3C)cc1, the “%Inh” value was 6%.

The molecules below were run on T1, PRKR. Details: concentration: 1 μM, replicates: in singlicate; n = 1.
T1 construct: gene EIF2AK2

COc1cccc(C2=C(Nc3cc(Cl)c(O)c(Cl)c3)C(=O)NC2=O)c1 [SB-390767] and O=C1NC(=O)C(c2ccc(Cl)cc2)=C1Nc1ccc(O)cc1 [SB-340867] are the same in “%Inh” value: 0% for the first, 0% for the second.

First: CN1c2ccc(-c3ccc(C(N)=O)cc3)cc2-c2[nH]ncc2S1(=O)=O
Second: CCc1ccc(-c2ccc3c(c2)-c2n[nH]cc2S(=O)(=O)N3C)cc1
The “%Inh” value of the first is higher: 6% for the first, 0% for the second.

Compared with O=C(Nc1n[nH]c2nc(-c3ccco3)c(Br)cc12)C1CCN(Cc2ccccc2)C1.O=C(O)[C@H](O)[C@@H](O)C(=O)O (centres unmarked) [SB-742034], CNc1nc(-c2ccc3c(N)n[nH]c3c2)cc(N2C[C@@H](C(=O)Nc3ccccc3)CC[C@H]2C)n1 [GSK2298859] is lower in “%Inh” value: 5% for the first, 0% for the second.

Cc1ccccc1-c1cc(-c2c[nH]nc2-c2ccccn2)ccn1 [GW680061] and Cc1ccc(-c2nc(Nc3ccncc3)c3ccccc3n2)s1 [GSK189015] are the same in “%Inh” value: 0% for the first, 0% for the second.

Going from O=C(Nc1n[nH]c2cc(-c3ccsc3)ccc12)C1CC1 [SB-732932] to Nc1cccc(-c2ccc3c(N)n[nH]c3c2)n1 [GSK2192730], the “%Inh” value rises from 0% to 10%.

Fc1ccc(-c2nc[nH]c2-c2ccncc2)cc1 [SB-217360] and Fc1ccc(-c2nc3n(c2-c2ccncc2)CCS3)cc1 [GI98581] are the same in “%Inh” value: 0% for the first, 0% for the second.

CNCc1ccc2nc(NC(=O)c3ccc(C(C)(C)C)cc3)cn2c1 and COc1ccc(Nc2nccc(NCCNC(=O)Nc3cc(C)ccc3C)n2)cc1 [GSK1379899] are the same in “%Inh” value: 0% for the first, 0% for the second.

Going from Cc1ccc(NC(=O)Nc2ccc(Cl)cc2)cc1-c1ccc(C(=O)Nc2ccncc2)cc1 [GSK1398472] to Cc1ccc(NC(=O)Nc2ccccc2)cc1-c1ccc(C(=O)Nc2ccncc2)cc1 [GSK1398471], the “%Inh” value falls from 1% to 0%.

First: CCCCc1nn2ncccc2c1-c1ccnc(NC2CC2)n1 [GW684374]
Second: Cl.Cl.Cl.N#Cc1ccc(CCNc2nccc(-c3cccc(CN4CCNCC4)c3)n2)cc1 [GSK2137462]
The “%Inh” value of the first is higher: 10% for the first, 0% for the second.

COc1ccc(-c2coc3ccc(-c4nnc(C)o4)cc23)cc1 and COc1ccc(CSc2nnc(-c3ccc4nccn4c3)o2)cc1C(F)(F)F are the same in “%Inh” value: 0% for the first, 0% for the second.

CS(=O)(=O)CCNCc1nc(-c2ccc3ncnc(Nc4ccc(OCc5ccccc5)c(Cl)c4)c3c2)cs1.Cl [GW582764] and CS(=O)(=O)CCNCc1nc(-c2ccc3ncnc(Nc4ccc5c(cnn5Cc5ccccc5)c4)c3c2)cs1.Cl.Cl [GW569716] are the same in “%Inh” value: 0% for the first, 0% for the second.

First: CC[C@@H]1CO[C@H](C(=O)Nc2ccccc2)CN1c1cc(-c2ccc3c(N)n[nH]c3c2)nc(NC)n1 [GSK2376236]
Second: CC(C)c1cc(-c2ccc3c(N)n[nH]c3c2)nc(N)n1 [GSK2250882]
The “%Inh” value of the first is higher: 12% for the first, 6% for the second.

Compared with CC(=O)c1c(C)c2cnc(Nc3ccn(C)n3)nc2n(C2CCCC2)c1=O, CC(=O)c1cccc(NC(=O)NC2CCN(c3ccnc(Nc4ccc(F)cc4)n3)C2)c1 (centres unmarked) [GSK1379710] is higher in “%Inh” value: 0% for the first, 13% for the second.

COc1ccc(Nc2nccc(N3CCC(NC(=O)C(C)c4ccc(Cl)cc4)CC3)n2)cc1 (centres unmarked) [GSK1379812] and COC(=O)c1cccc(NC(=O)NC2CCN(c3ccnc(Nc4ccc(F)cc4)n3)C2)c1 (centres unmarked) [GSK1379725] are the same in “%Inh” value: 0% for the first, 0% for the second.

Going from COc1nccc(-c2c(-c3ccc(F)cc3)ncn2CCCN2CCOCC2)n1 [SB-282852] to Cc1nccc(-c2c(-c3ccc(F)cc3)ncn2CCCN2CCOCC2)n1.Cl [SB-282975], the “%Inh” value falls from 10% to 0%.

Cn1cnc2c(N)ncnc21 [SKF-97623] and CCn1c(-c2c(N)noc2C)nc2cnccc21 [SB-737856] are the same in “%Inh” value: 0% for the first, 0% for the second.

Cn1cncc1-c1cc2c(Nc3ccc(OCc4ccccc4)cc3)ncnc2cn1 [GW281179] and COc1cc2ncnc(Nc3cccc(Br)c3)c2cc1OC.Cl [GI230329] are the same in “%Inh” value: 0% for the first, 0% for the second.

Cc1c(Cn2c(C)c(C)n3c(=O)cc(N4CCOCC4)nc23)cccc1C(F)(F)F [GSK2328680] and COc1ccc(Nc2nccc(-c3ccc(NC(=O)c4cc5cc(F)ccc5[nH]4)cc3)n2)cc1 [GSK1229496] are the same in “%Inh” value: 0% for the first, 0% for the second.
